Shown are actives, neighbours in structure and some others; about 5% of the full set was active somewhere.
USP10 inh: human USP10 deubiquitinase inhibition; purified USP10, Ub-rhodamine fluorescence, 60 min; inhibition, % at 20 µM; 1.1% of 47,000 active
Target sequence (Q14694 whole entry, looked up): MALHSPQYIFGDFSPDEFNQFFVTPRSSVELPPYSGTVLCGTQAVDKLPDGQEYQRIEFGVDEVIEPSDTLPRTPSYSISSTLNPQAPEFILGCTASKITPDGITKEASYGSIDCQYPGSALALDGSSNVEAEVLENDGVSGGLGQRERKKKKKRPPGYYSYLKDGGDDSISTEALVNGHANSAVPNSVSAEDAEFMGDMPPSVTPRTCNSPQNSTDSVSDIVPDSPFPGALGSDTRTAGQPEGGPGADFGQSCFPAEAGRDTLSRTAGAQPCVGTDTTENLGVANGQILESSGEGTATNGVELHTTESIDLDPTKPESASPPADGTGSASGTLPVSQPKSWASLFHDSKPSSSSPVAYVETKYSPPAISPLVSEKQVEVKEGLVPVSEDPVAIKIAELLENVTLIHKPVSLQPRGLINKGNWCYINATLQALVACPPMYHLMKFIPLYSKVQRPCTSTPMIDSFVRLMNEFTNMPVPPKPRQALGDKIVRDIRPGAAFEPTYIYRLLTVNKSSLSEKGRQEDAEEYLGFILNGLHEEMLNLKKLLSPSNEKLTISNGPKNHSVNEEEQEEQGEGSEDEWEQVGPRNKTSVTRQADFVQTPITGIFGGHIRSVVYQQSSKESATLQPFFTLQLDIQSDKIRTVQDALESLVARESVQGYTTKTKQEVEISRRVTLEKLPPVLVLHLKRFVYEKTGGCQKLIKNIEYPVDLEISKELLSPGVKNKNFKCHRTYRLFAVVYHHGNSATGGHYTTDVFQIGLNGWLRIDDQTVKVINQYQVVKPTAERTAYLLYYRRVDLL
USP8 inh: human USP8 deubiquitinase inhibition. P40818. purified USP8, Ub-rhodamine cleavage fluorescence, 30 min. inhibition, % at 20 µM. 4.2% of 47,000 active. AID 1645853
UCHL1 inh: inhibitors of human UCHL1 deubiquitinase; inhibition, % at 20 µM; purified UCHL1, Ub-rhodamine cleavage fluorescence; 0.2% of 47,000 active; P09936
USP7 block: inhibitors of human USP7 deubiquitinase; Q93009; purified USP7, Ub-rhodamine cleavage fluorescence; inhibition, % at 20 µM; 0.3% of 47,000 active; AID 1645854
* marks the source's active call; other numbers are inactive results. Rule as the data show it: active = inhibition above about 30%; inactive = the rest.

SMILES | USP10 inh | USP8 inh | UCHL1 inh | USP7 block
Cc1cc(C(=O)Nc2ccc3nc(N4CCN(c5ncccn5)CC4)cc(C)c3c2)ccc1[N+](=O)[O-] | 3 | 3 | 5 | 3
O=C(Nc1cccc(-c2nc(-c3ccc(=O)[nH]c3)no2)c1)c1ccco1 | -9 | 63* | 1 | -4
Cc1cc(C)cc(NS(=O)(=O)c2cc3n(c2)CCCNC3=O)c1 | 0 | -3 | 2 | -2
COc1cc(NC(=O)Cc2ccccc2)ccc1NC(=O)c1cc2ccccc2o1 | 34* | 8 | 4 | 10
Cn1c(=O)n(CC(=O)Nc2ccc(F)c(Cl)c2)c(=O)c2ccccc21 | 12 | 16 | 0 | 6
CC12c3ccc4c(c3C(=O)c3occ(c31)C(=O)CC2O)CCC4=O (stereo unspecified) | -12 | -337 | -28 | -130
COc1ccc(C(=O)Nc2ccc(O)cc2C(=O)O)cc1OC | 4 | 33* | 5 | 7
O=C(c1c(F)cccc1F)N1CC2CCCN2c2ccc(C(F)(F)F)cc21 (stereo unspecified) | -1 | 34* | 5 | 11
COc1cccc(C(=O)Cn2c(=O)n(CCCC(=O)NCc3ccco3)c(=O)c3ccc(Cl)cc32)c1 | 24 | 10 | -1 | -6
O=C1/C(=C/c2ccccc2)CC/C1=C\c1ccccc1 | 9 | 44* | 7 | 17
Cc1ccc(NC(=O)CCc2nnc3c(=O)n(-c4cc(C)cc(C)c4)ccn23)cc1 | 9 | 42* | 0 | 10
C/C(Nc1ccc2oc(=O)ccc2c1)=C1/C(=O)CC2[C@H]1C2(C)C (stereo partly specified) | -8 | 41* | -8 | -7
O=C(Nc1ccccc1C(=O)O)c1ccc(CSCc2ccccc2)cc1 | 51* | -18 | 6 | -34
O=C(NCc1cccc(F)c1)NC1CCN(c2ccccc2)C1=O (stereo unspecified) | 3 | 14 | -1 | 2
O=C(/C=C/c1cccc([N+](=O)[O-])c1)N1CCc2ccccc21 | 16 | 84* | 6 | 11
Cc1ccc(-c2ncc(C(=O)Nc3ccc(F)cc3)c(-c3ccncc3)n2)cc1 | -8 | 48* | -15 | -16
CC1O[C@@H](c2ccc3c(c2O)C(=O)C2=C(C3=O)[C@@]3(O)C(=O)C(O)[C@](C)(O)C[C@@]3(O)C=C2)CC[C@@H]1OC(=O)/C=C/C=C/C=C/[C@@H]1O[C@@](C)(C(=O)O)O[C@H]1C (stereo partly specified) | -5 | -79 | 38* | -18
CC1c2[nH]c3ccccc3c2C[C@@H]2C(=O)N(Cc3ccccc3)CC(=O)N12 (stereo partly specified) | -2 | 7 | 3 | -151
CCc1nnc(-c2cc(S(=O)(=O)N3CCC(C)CC3)c[nH]2)o1 | 4 | 3 | -1 | -1
O=C1CC(O)C(O)c2cccc(O)c21 (stereo unspecified) | 12 | 76* | 17 | -42
O=C(CSc1ccc2nnc(-c3ccncc3)n2n1)Nc1cccc(C(F)(F)F)c1 | -3 | 90* | -9 | -15
CCOc1ccc(NC(=O)COC(=O)C2(c3ccc(F)cc3)CCCC2)cc1 | 14 | 6 | 5 | 8
CCOc1ccc(CC(=O)NCC(=O)N2CCC3(CC2)NCCc2[nH]cnc23)cc1 | -3 | 30* | -1 | 2
CC(C)OC(=O)c1cc2c(ccn2-c2ccc(F)cc2)n1CC(=O)NC1CCCCC1 | -5 | 23 | 0 | 2
Cc1ccc(-c2ncc(NC(=O)C3CCC3)cn2)cc1 | 6 | 33* | 0 | -12
SMILES | USP10 inh | USP8 inh | UCHL1 inh | USP7 block
COc1ccc(CC(=O)NCC(=O)N2CCC3(CC2)NCCc2[nH]cnc23)cc1 | -6 | 34* | -1 | 0
CN(CCc1noc(-c2ccc(C(=O)NCc3cccnc3)cc2)n1)C(=O)c1ccccc1 | 2 | 5 | 0 | 0
CC1=CC(O)C2OC2C1=O (stereo unspecified) | 5 | 6 | -1 | 7
COc1cccc2c1OC(C)(C)[C@H]1CC3(CCN(C(=O)COc4cccnc4)CC3)CO[C@H]21 | -2 | 67* | -31 | -31
COC(=O)c1ccccc1NC(=O)c1cc2ccccc2c(=O)s1 | 0 | 0 | -8 | -2
O=C1Cc2ccccc2C(=O)N1Cc1cccc(Cl)c1 | 1 | 88* | 2 | -40
O=C(Cn1c(=O)n(Cc2ccc3c(c2)OCO3)c(=O)c2ncccc21)NCc1ccco1 | -3 | 13 | -2 | -2
O=C1Nc2ccccc2C(=O)C1C(c1ccc(Cl)cc1)C1C(=O)Nc2ccccc2C1=O (stereo unspecified) | 54* | 34* | 12 | 10
Cc1cccc(C(=O)OCC(=O)Nc2ccc3[nH]c(=O)[nH]c3c2)c1 | 18 | 52* | 3 | 15
O=c1cc(CN2CCN(Cc3ccccc3)CC2)c2cc3c(cc2o1)CCC3 | -1 | -9 | -1 | -2
COc1ccc(N2CCN(C(=O)c3cncc(NS(=O)(=O)c4ccc(F)cc4)c3)CC2)cc1 | -2 | 42* | 2 | -2
CC(=O)c1c(O)c2ccccc2n(Cc2ccccc2)c1=O | -5 | 36* | -3 | -34
O=C(/C=C/c1cccc(F)c1)N1CCc2ccccc21 | 9 | 42* | 2 | 11
O=C(NC1CCCC1)c1ccc2c(c1)N(Cc1cccc(Cl)c1)C(=O)c1ccccc1S2 | 6 | 0 | 0 | 5
COc1ccc(CN2CC[C@@H]3[C@H]2C(=O)NC[C@H](CCC(=O)N2CCOCC2)N3C)cc1 | 0 | 7 | 2 | -1
CCOC(=O)C1CCCN(Cc2cc(=O)oc3cc(C)c(C(C)C)cc23)C1 (stereo unspecified) | 4 | -5 | 2 | 6
Cc1ccc(NC(=O)Cn2nc3ccc(C(=O)NCc4ccccc4)cn3c2=O)cc1F | 10 | 41* | 0 | 15
Cc1ccc(S(=O)(=O)c2cnc3ccc(F)cc3c2N2CCCCCC2)cc1 | 4 | 33* | 5 | 4
O=C(Nc1ccccc1N1CCOCC1)Nc1cccc2ccccc12 | 2 | 27 | -3 | 0
COc1cccc2[nH]c3c(N4CCOCC4)ncnc3c12 | 3 | 25 | 3 | 4
COc1ccccc1NC(=O)c1nc(-c2cn(-c3ccc(F)cc3)nn2)no1 | 21 | 57* | -9 | -9
CC(C)=CCc1c2c(c3occ(-c4ccc(O)c(O)c4)c(=O)c3c1O)C=CC(C)(C)O2 | 63* | 26 | 15 | -12
Cn1c(=O)n([C@@H](Cc2ccccc2)C(=O)N[C@@H](C(=O)O)c2ccc(O)cc2)c(=O)c2ccccc21 | 11 | 75* | 8 | 4
O=C(Cn1c(=O)n(Cc2ccc3c(c2)OCO3)c(=O)c2ncccc21)c1ccc(Cl)cc1 | 8 | 73* | 1 | 2
CN1CCN(C(=O)c2ccc3c(c2)NC(=O)C2CCC(=O)N32)CC1 (stereo unspecified) | 2 | 5 | 0 | 6
CCOc1ccc(-c2cc3nc(C4CCN(C(=O)OC(C)(C)C)CC4)c(C(=O)Nc4cc(F)ccc4F)cn3n2)cc1 | 2 | 56* | -6 | 9
Cc1ccc2c(c1)CCCN2C(=O)c1c(C)nn(Cc2ccccc2)c1C | 10 | -19 | 7 | -44
O=C(NCc1ccc2c(c1)OCO2)c1cc2cccc3c2n1CCS3 | -9 | 12 | 1 | 8
CNC(=O)N1CCCn2c(nc3ccccc32)C1Cc1ccccc1 (stereo unspecified) | -1 | -15 | -4 | -2
